# In PubChem BioAssay (NCATS):
# Records with an inconclusive call do not appear. Calls of active or inactive are those of the source. Unless noted, calls follow the shape of the full dose curve.
# Key:
# [1] = molecular target: Bile acid receptor (Homo sapiens) (UniProt Q96RI1); assay: qHTS assay for small molecule antagonists of farnesoid X receptor signaling (AID 588526); also: % is scaled to controls: 0 for no effect and ±100 for the full control effect
# Method in brief: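 Concentration-response titrations were fitted to the Hill equation for half-maximal inhibition and maximal response, with data normalised to 50 uM chenodeoxycholic acid and DMSO control wells. Cells: FXR-UAS-bla HEK293T, dialyzed FBS.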
# [2] = molecular target: Bile acid receptor (Homo sapiens) (UniProt Q96RI1); assay: qHTS assay for small molecule agonists of farnesoid X receptor signaling (AID 588527); conditions: HEK293T FXR-UAS-bla, beta-lactamase ratio, 16 h; activation: stronger effect = higher value;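 also: series mostly up to about 77 µM; 0% = vehicle basal and 100% = reference agonist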
# Method in brief: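 FXR-UAS-bla HEK293T, 10% dialyzed FBS; cpds up to 92 uM titration, 16 h 37 C; CCF4 dye 2 h RT; fluorescence. Normalized to chenodeoxycholic acid 100 uM (100%) and DMSO (0%); Hill fit gives EC50, efficacy.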
# [3] = molecular target: Vitamin D3 receptor (Homo sapiens) (UniProt P11473); assay: qHTS assay for small molecule antagonists of vitamin D receptor signaling (AID 588541);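 also: receptor activated by calcitriol during compound treatment; series mostly up to about 77 µM; % is scaled to controls: 0 for no effect and ±100 for the full control effect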
# Chain of Vitamin D3 receptor (Homo sapiens) (P11473 whole entry, looked up): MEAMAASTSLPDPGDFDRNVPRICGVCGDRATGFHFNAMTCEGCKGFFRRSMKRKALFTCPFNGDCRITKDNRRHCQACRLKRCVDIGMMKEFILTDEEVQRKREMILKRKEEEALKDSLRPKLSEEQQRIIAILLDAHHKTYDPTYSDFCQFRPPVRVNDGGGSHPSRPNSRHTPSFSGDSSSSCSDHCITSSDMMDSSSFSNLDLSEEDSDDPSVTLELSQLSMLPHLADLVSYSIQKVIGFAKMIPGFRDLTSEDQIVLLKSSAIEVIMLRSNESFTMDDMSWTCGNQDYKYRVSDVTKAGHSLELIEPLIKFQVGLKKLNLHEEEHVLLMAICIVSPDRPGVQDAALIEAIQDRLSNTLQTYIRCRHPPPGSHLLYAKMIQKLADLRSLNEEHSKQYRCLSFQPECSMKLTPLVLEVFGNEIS
# Method in brief: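 VDR-UAS-bla HEK293T cells (2000/well, 2% charcoal-stripped FBS) were treated with titrated compounds plus 1-alpha,25-dihydroxyvitamin D3 (50 nM or 3 nM final) for 16 h at 37 C. CCF4 beta-lactamase fluorescence was read; Hill fits gave IC50.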
# [4] = molecular target: Retinoic acid receptor RXR-alpha (Homo sapiens) (UniProt P19793); assay: qHTS assay for small molecule agonists of retinoid X receptor alpha signaling (AID 588544); also: potency is read from the fitted curve at half-maximal effect;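 as to activation: 0% = DMSO basal wells and 100% = reference agonist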
# Chain of Retinoic acid receptor RXR-alpha (Homo sapiens) (P19793 whole entry, looked up): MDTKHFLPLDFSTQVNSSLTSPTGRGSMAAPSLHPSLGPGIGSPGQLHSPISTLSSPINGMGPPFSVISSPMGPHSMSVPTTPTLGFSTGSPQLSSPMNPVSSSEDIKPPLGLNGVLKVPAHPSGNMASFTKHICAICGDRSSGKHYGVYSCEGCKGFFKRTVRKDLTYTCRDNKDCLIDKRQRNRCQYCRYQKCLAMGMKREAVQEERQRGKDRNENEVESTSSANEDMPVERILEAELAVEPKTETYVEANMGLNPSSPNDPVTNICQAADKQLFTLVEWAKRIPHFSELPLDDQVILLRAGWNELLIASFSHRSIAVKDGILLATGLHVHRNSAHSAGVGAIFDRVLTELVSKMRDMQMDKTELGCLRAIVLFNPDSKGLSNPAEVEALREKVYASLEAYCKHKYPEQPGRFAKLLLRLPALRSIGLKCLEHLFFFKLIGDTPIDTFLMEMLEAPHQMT
# [5] = molecular target: Thyroid hormone receptor beta (Homo sapiens) (UniProt P10828); assay: qHTS assay for small molecule agonists of thyroid hormone receptor beta signaling (AID 588545);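 also: 0% = DMSO only and 100% = 10 nM T3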
# Chain of Thyroid hormone receptor beta (Homo sapiens) (P10828 whole entry, looked up): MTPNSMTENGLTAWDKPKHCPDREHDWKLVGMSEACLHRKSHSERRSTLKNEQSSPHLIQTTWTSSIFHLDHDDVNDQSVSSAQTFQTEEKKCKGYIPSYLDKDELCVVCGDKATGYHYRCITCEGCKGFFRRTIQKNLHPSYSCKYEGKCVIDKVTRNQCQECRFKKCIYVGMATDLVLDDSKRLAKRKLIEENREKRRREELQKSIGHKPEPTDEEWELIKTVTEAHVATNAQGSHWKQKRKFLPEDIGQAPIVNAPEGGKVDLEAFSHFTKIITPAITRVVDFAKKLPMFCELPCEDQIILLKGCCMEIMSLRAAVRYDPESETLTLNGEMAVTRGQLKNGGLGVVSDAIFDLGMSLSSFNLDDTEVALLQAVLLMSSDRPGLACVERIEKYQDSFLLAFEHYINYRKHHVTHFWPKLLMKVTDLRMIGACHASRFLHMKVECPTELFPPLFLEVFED
# Method in brief: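 TR-UAS-bla GripTite HEK 293 cells (2500/well, medium with 2% charcoal/dextran FBS) were treated in agonist mode for 18 h at 37 C, titrated. Beta-lactamase was read by CCF4 ratio after 2 h; normalized to 10 nM T3 (100%) and DMSO, Hill-fitted for EC50 and efficacy.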
# [6] = qHTS assay for small molecule antagonists of retinoid X receptor alpha signaling (AID 588546; active = well fitted inhibition curve with a large enough effect in the signal ratio, with a control signal flat, not every such curve was filed as active; the % refers to the signal ratio;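 also: cells stimulated with 9-cis-retinoic acid as agonist; % is scaled to controls: 0 for no effect and ±100 for the full control effect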); conditions: HEK293T RXRa-UAS-bla, beta-lactamase ratio, antagonist mode; measured here: W530 green channel, cytotoxicity proxy
# Method in brief: (§1)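 Beta-lactamase reporter inhibition, read as CCF4 fluorescence ratio (ex 405, em 460/530 nm) after 2 h at RT. HEK293T UAS-bla cells, 2500/well, were stimulated with 9-cis-RA at 500 or 100 nM final alongside test compound for 18 h at 37 C.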
# [7] = molecular target: Retinoic acid receptor RXR-alpha (Homo sapiens) (UniProt P19793); assay: as above; conditions: HEK293T RXRa-UAS-bla, beta-lactamase ratio, antagonist mode
# Method in brief: as §1
# [8] = qHTS assay for small molecule activators of the p53 signaling pathway (AID 651743; active = well fitted activation curve with a large enough effect in the signal ratio, not every such curve was filed as active; the % refers to the signal ratio; also: series mostly up to about 92 µM; % of control where 0% means no effect); conditions: HCT-116 p53RE-bla, beta-lactamase FRET ratio, 16 h; activation: stronger effect = higher value
# Method in brief: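 Cell-based beta-lactamase reporter (p53 response elements, HCT-116 background). After a 5-hour preincubation, cells received compound for 16 hours at 37 C; substrate development ran 2 hours at room temperature.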
# [9] = qHTS assay for small molecule activators of the nuclear factor-kappa B (NF-kB) signaling pathway (AID 651749; active = well fitted activation curve with a large enough effect in the signal ratio; the % refers to the signal ratio; also: series mostly up to about 77 µM; % of control where 0% means no effect); conditions: NF-kB-bla ME-180 cells, beta-lactamase FRET ratio, 16 h; activation: stronger effect = higher value
# Method in brief: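 Screening used 2,000 ME-180 reporter cells per well exposed to pinned compound (23 nL) or DMSO; after 16 hr at 37C, beta-lactamase expression under NF-kB control was assessed through FRET.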
# [10] = molecular target: Peroxisome proliferator-activated receptor alpha (Homo sapiens) (UniProt Q07869); assay: qHTS assay for small molecule agonists of the peroxisome proliferator-activated receptor alpha (PPARalpha) signaling pathway (AID 651778; active = well fitted curve in the direction sought with a large enough effect; an effect the other way counts as inactive or inconclusive; also: potency is read from the fitted curve at half-maximal effect; as to max response: % of control where 0% means no effect); conditions: PathHunter PPARalpha complementation, chemiluminescence, 6 h; max response: stronger effect = higher value
# Chain of Peroxisome proliferator-activated receptor alpha (Homo sapiens) (Q07869 whole entry, looked up): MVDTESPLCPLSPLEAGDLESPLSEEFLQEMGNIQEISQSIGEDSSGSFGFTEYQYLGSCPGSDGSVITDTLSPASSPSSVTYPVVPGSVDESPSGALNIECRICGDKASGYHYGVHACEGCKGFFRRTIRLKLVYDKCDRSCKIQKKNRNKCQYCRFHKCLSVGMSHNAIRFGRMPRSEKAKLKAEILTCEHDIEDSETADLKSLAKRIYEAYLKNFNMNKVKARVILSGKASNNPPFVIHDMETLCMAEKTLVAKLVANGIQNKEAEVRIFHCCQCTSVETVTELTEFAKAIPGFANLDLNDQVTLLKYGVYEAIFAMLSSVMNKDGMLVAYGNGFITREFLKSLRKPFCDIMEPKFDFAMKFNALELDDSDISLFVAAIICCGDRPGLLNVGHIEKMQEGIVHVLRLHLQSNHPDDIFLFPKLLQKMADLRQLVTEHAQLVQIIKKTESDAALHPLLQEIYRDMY
# Method in brief: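 Cells plated at 2,000/well and held overnight at 37 C, 5% CO2, then compound added by pin tool for 6 hr; after PathHunter detection reagent and 60 min at room temperature, chemiluminescence from enzyme complementation was read.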
# [11] = qHTS assay for small molecule agonists of the antioxidant response element (ARE) signaling pathway measured by Nrf2-dependant transcriptional activity - cell viability counter screen (AID 720653; active = well fitted curve in the direction sought with a large enough effect in the repeat runs; an effect the other way counts as inactive or inconclusive; also: % is scaled to controls: 0 for no effect and ±100 for the full control effect); conditions: ARE-bla HepG2 viability, CellTiter-Glo ATP luminescence, 16 h; max response: stronger effect = lower value
# Method in brief: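 ARE-bla HepG2 cells (2,000/well) rested 5 hrs at 37C/5% CO2, then exposed to compounds in DMSO for 16 hrs. Viability was read in the same wells as intracellular ATP by luminescence, 30 min at room temperature after reagent addition.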
# [12] = qHTS assay for cell viability of HEK293 cells (AID 743288; active = well fitted curve in the direction sought with a large enough effect; an effect the other way counts as inactive or inconclusive; also: % is scaled to controls: 0 for no effect and ±100 for the full control effect; nearly all actives have a fitted effect of over 50% in size); conditions: ATP luminescence (CellTiter-Glo), 18 h; max response: stronger effect = lower value
# Method in brief: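 Parental HEK293 cells were seeded at 2,000 cells/well, rested at least 5 h at 37 C, then exposed to compounds in DMSO for 18 h at 37 C. Viability was read as ATP-dependent luciferase luminescence after 30 min at room temperature.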
# [13] = qHTS assay for cell viability of the p53RE-bla HCT-116 cell line (AID 743292; active = well fitted curve in the direction sought with a large enough effect; an effect the other way counts as inactive or inconclusive; also: % is scaled to controls: 0 for no effect and ±100 for the full control effect; nearly all actives have a fitted effect of over 55% in size)
# Method in brief: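 Intracellular ATP of p53RE-bla HCT-116 cells measured by luciferase luminescence following 16 h compound incubation at 37 C; DMSO-only wells served as vehicle controls.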
# [14] = molecular target: Nuclear receptor subfamily 1 group I member 2 (Rattus norvegicus) (UniProt Q9R1A7); assay: qHTS assay for small molecule activators of the rat pregnane X receptor (rPXR) signaling pathway (AID 651751; call rule not given here; also: 0% is about no effect); conditions: rPXR reporter cells, luciferase (One-Glo), 24 h
# Chain of Nuclear receptor subfamily 1 group I member 2 (Rattus norvegicus) (Q9R1A7 whole entry, looked up): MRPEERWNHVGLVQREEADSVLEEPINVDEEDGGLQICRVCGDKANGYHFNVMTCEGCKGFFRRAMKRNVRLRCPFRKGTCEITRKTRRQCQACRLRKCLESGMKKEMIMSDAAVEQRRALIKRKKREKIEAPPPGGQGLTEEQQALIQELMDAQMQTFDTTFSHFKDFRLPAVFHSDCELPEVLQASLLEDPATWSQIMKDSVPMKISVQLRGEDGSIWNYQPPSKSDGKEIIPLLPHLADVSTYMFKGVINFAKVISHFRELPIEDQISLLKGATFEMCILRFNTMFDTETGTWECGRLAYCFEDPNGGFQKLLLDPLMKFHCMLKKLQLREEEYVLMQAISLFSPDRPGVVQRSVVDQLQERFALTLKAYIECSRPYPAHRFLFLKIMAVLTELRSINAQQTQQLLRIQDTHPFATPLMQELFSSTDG
# [15] = molecular target: Peroxisome proliferator-activated receptor delta (Homo sapiens) (UniProt Q03181); assay: qHTS assay for small molecule agonists of peroxisome proliferator-activated receptor delta signaling (AID 588534);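 also: 0% = DMSO basal wells and 100% = positive control agonist at 10 µM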
# Chain of Peroxisome proliferator-activated receptor delta (Homo sapiens) (Q03181 whole entry, looked up): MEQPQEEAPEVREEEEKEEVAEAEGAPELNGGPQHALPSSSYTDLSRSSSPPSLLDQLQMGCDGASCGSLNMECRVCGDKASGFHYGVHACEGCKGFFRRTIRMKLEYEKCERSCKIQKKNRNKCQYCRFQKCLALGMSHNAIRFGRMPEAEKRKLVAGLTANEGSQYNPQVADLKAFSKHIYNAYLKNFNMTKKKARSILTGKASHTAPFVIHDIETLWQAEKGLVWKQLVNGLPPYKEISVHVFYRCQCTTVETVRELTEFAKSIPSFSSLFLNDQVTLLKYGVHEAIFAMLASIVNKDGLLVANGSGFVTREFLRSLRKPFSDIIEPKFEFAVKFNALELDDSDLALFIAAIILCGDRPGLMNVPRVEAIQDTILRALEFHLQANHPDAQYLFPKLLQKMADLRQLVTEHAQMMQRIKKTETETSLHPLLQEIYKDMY
# Method in brief: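 Cells carrying a PPAR-delta beta-lactamase reporter were treated with compounds for 18 h at 37 °C in agonist mode. CCF4 fluorescence was read after 2 h; EC50 and efficacy from Hill fits.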
# [16] = qHTS assay for small molecule antagonists of peroxisome proliferator-activated receptor delta signaling (AID 588535; active = well fitted inhibition curve with a large enough effect in the signal ratio, with a control signal flat, not every such curve was filed as active; the % refers to the signal ratio;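 as to max response: cells co-treated with a PPAR-delta agonist as stimulator during compound exposure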); conditions: HEK293T PPARd-UAS-bla, beta-lactamase FRET ratio, 18 h; 460 nm channel
# Method in brief: (§2)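 Reporter: UAS-bla under PPAR-delta response element, HEK293T host. Medium: 2% charcoal/dextran FBS. Dosing: titration, 18 hrs, 37 C. Detection: CCF4, 2 hrs RT, 405 ex/460 and 530 em.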
# [17] = molecular target: Peroxisome proliferator-activated receptor delta (Homo sapiens) (UniProt Q03181); assay: as above
# Method in brief: as §2
# [18] = molecular target: Vitamin D3 receptor (Homo sapiens) (UniProt P11473); assay: qHTS assay for small molecule agonists of vitamin D receptor signaling (AID 588543);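 also: 0% = DMSO basal and 100% = reference agonist control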
# Method in brief: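 GeneBLAzer VDR-UAS-bla HEK293T cells in 2% charcoal-stripped FBS medium were dosed with compound titrations for 16 h at 37 °C; CCF4 β-lactamase readout (405 nm ex, 460/530 nm em). EC50 and efficacy from Hill fits, normalized to 50 nM calcitriol (100%) and DMSO (0%).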
# [19] = qHTS assay for small molecule agonists of the antioxidant response element (ARE) signaling pathway measured by Nrf2-dependant transcriptional activity (AID 720636; active = well fitted curve in the direction sought with a large enough effect in the repeat runs; an effect the other way counts as inactive or inconclusive; also: potency is read from the fitted curve at half-maximal effect;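 as to activation: HepG2 cells with an ARE-driven luciferase reporter; % of control where 0% means no effect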)
# Method in brief: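 In HepG2 cells engineered with an Nrf2-responsive luciferase gene, ARE induction was quantified as luminescence after 16 hr compound treatment at 37 C.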
# [20] = qHTS assay for environmental chemicals that activate the Aryl hydrocarbon Receptor (AhR) signaling pathway (AID 651777; active = well fitted curve in the direction sought with a large enough effect; an effect the other way counts as inactive or inconclusive; also: % of control where 0% means no effect; nearly all actives have a fitted effect of over 15% in size); conditions: 1A2-DRE human hepatoma cells, luciferase, 24 h; activation: stronger effect = higher value
# Method in brief: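 Measured luciferase activity, read 30 min after One-Glo addition at room temperature, from human hepatoma cells bearing a dioxin response element–CYP1A2 promoter reporter and exposed to compound for 24 hr at 37 C.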
# Chain of Bile acid receptor (Homo sapiens) (Q96RI1 whole entry, looked up): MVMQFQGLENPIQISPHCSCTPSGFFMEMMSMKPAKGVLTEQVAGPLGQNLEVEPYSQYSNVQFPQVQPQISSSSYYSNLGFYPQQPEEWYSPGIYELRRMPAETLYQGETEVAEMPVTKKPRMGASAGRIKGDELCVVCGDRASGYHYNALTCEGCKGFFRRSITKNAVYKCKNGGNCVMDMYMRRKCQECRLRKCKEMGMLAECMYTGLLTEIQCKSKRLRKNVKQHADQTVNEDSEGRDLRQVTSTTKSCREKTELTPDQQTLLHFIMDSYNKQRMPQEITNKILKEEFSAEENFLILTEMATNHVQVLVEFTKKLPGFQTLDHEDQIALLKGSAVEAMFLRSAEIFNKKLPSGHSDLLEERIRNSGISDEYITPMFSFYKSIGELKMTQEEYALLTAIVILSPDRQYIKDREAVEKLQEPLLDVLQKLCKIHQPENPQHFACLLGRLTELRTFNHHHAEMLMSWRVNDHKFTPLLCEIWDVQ
smiles,measurement,setting,value
CCN(CC)C(=O)SCc1ccc(Cl)cc1,Potency,[1],inactive
same,activation,[2],5.41% (inactive)
same,Potency,[3],inactive
same,Potency,[4],inactive
same,Potency,[5],inactive
same,max response,[6],-13.2%
same,max response,[7],-31.3% (inactive)
same,activation,[8],1.13% (inactive)
same,activation,[9],-0.511% (inactive)
same,max response,[10],-1.35% (inactive)
same,max response,[11],-5.19% (inactive)
same,max response,[12],-14.7% (inactive)
same,Potency,[13],inactive
same,max response,[14],1.53% (inactive)
CCNc1nc(NC(C)C)nc(OC)n1,Potency,[1],inactive
same,activation,[2],-2.29% (inactive)
same,outcome,[15],inactive
same,max response,[16],24.4%
same,Potency,[17],inactive
same,Potency,[3],inactive
same,outcome,[18],inactive
same,Potency,[4],inactive
same,Potency,[5],inactive
same,max response,[6],-8.69%
same,max response,[7],2.56% (inactive)
same,activation,[8],-0.985% (inactive)
same,activation,[9],-1.42% (inactive)
same,max response,[10],-1.03% (inactive)
same,Potency,[19],inactive
same,max response,[11],6.46% (inactive)
same,Potency,[13],inactive
same,max response,[14],0.846% (inactive)
Cc1cc(C2CC2)nc(Nc2ccccc2)n1,Potency,[1],inactive
same,activation,[2],-4.1% (inactive)
same,max response,[16],1.7%
same,Potency,[17],inactive
same,Potency,[3],inactive
same,outcome,[18],inactive
same,Potency,[4],inactive
same,Potency,[5],inactive
same,max response,[6],-2.59%
same,max response,[7],-23.3% (inactive)
same,max response,[10],5.58% (inactive)
same,max response,[11],0.0652% (inactive)
same,Potency,[13],inactive
N#Cc1cc(Br)c(O)c(Br)c1,Potency,[1],inactive
same,activation,[2],1.36% (inactive)
same,outcome,[15],inactive
same,Potency,[4],15.8 µM (active)
same,Potency,[5],inactive
same,max response,[6],-9.47%
same,max response,[7],1.7% (inactive)
same,activation,[8],5.1% (inactive)
same,activation,[20],1.12% (inactive)
same,Potency,[10],25.1 µM (active)
same,Potency,[19],inactive
same,max response,[11],-28.2% (inactive)
same,max response,[12],-7.19% (inactive)
same,Potency,[13],inactive
same,max response,[14],-9.3% (inactive)
CCCOCC(=Nc1ccc(Cl)cc1C(F)(F)F)n1ccnc1,Potency,[1],inactive
same,activation,[2],-0.0346% (inactive)
same,outcome,[15],inactive
same,max response,[16],18.7%
same,Potency,[17],inactive
same,Potency,[3],inactive
same,outcome,[18],inactive
same,Potency,[4],inactive
same,Potency,[5],inactive
same,activation,[8],-5.04% (inactive)
same,activation,[9],-1.47% (inactive)
same,activation,[20],14% (inactive)
same,max response,[10],9.44% (inactive)
same,Potency,[19],61.1 µM (active)
same,max response,[11],-4.06% (inactive)
same,max response,[12],-21.5% (inactive)
same,Potency,[13],inactive
CCc1cc(C)cc(CC)c1-c1c(OC(=O)C(C)(C)C)n2n(c1=O)CCOCC2,Potency,[1],inactive
same,activation,[2],2.69% (inactive)
same,outcome,[15],inactive
same,max response,[16],34.5%
same,Potency,[17],inactive
same,Potency,[3],inactive
same,Potency,[4],inactive
same,Potency,[5],inactive
same,max response,[6],0.581%
same,max response,[7],4.99% (inactive)
same,activation,[20],2.1% (inactive)
same,max response,[10],-1.33% (inactive)
same,Potency,[19],inactive
same,max response,[12],-3.66% (inactive)
same,Potency,[13],inactive
same,max response,[14],1.04% (inactive)
